# Source: publication PMC12864922, “TDP-43 directly inhibits mRNA accumulation in neurites through modulation of mRNA stability”
# The full ranking holds about 9,900 sequences; the median of “r (bound/input frequency ratio)” is about 0.7, and the highest 2% start at about 6.5. Only a selection was taken, and the highest values are over-represented in it overall.
# B1: ENSMUSG00000029636.187|Wasf3 (ssRNA)
# RNA: GGGAGUUCUACAGUCCGACGAUCGCUUCGAUAUCCGCAUGCUAAAUUUUAAAAAGUACCUCACAAGAUAAACUUGAUUCAGCCAGUUGCCCGGGCAGAGACCUGACUUCCCCUCUCCUGCCCUGAUCCUUUUUACCAAAUGGCGAUUCCAUAGUCCUGGCUGAGGCAGGGGCUCAAAGUCCAGUGUCUGCUUUGCAAUUCUGGAAGGACAGCUGCUUAUUUAAAUAAGUCUGUGAUAUCCGCAGGCUUGGGUUACAGGGAGGACCUUGCAGAGGGACCAGGACACUGCCUUCCCUUAGGUGCACUCUUGCGGUCGCACUAGUGUGGAAUUCUCGGGUGUCAAGG
# B2: ENSMUSG00000058297.287|Spock2 (ssRNA)
# RNA: GGGAGUUCUACAGUCCGACGAUCGCUUCGAUAUCCGCAUGCUAAGAGAGAGAGAGAGAGAGAGAGAGAGAGAGAGAGAGAAAGAGAGAGAGAAUGAGAGAGAAUGAGAGAGAGAAUACCCGAGGGCCACCCUGAUGCCCAGGAAGAGUGAGGGCAGCCCCCUGUGUGGUGGAAGAGGCUGGGCAGCUAGCUACUGGGGACCUUGUGCUGAGGCUUCCAGGACAAAGCCCCAGUCUGGCUCUCCCCCAGCCUCUCAGGGGCACUGGCUGGUCACAUCCACUGAGUAUUGAUCGGUUGGACUUUACUCUUGCGGUCGCACUAGUGUGGAAUUCUCGGGUGUCAAGG
# B3: ENSMUSG00000043670.285|Diras1 (ssRNA)
# RNA: GGGAGUUCUACAGUCCGACGAUCGCUUCGAUAUCCGCAUGCUAGAGUGGGAGGUAGAAUGAGAGAGAGUGUGUAUUGGAAGGGAGAGAGAGAGUGUGAGAGAGUGUGAGAGAGAGACAGAGACAGAGAUAAAGGAGAUAAAGAGAGACAAAGACAUGGUCACAAAGAGACAGAGAAGCAGAAAGAAGGCUGAAGCCAGAUGACCAAGUAGGCCGGACCCCACUGUGUUCCCUUCUGUGUGCCAGGCACAGGGAGAGCCACAGCCUGAAGCCUGAGUCUGAGCAUAGCUGAGCCCUGACCUCUACUCUUGCGGUCGCACUAGUGUGGAAUUCUCGGGUGUCAAGG
# B4: ENSMUSG00000058297.290|Spock2 (ssRNA)
# RNA: GGGAGUUCUACAGUCCGACGAUCGCUUCGAUAUCCGCAUGCUAAGAGAGAGAGAGAGAGAGAAAGAGAGAGAGAAUGAGAGAGAAUGAGAGAGAGAAUACCCGAGGGCCACCCUGAUGCCCAGGAAGAGUGAGGGCAGCCCCCUGUGUGGUGGAAGAGGCUGGGCAGCUAGCUACUGGGGACCUUGUGCUGAGGCUUCCAGGACAAAGCCCCAGUCUGGCUCUCCCCCAGCCUCUCAGGGGCACUGGCUGGUCACAUCCACUGAGUAUUGAUCGGUUGGACUUUAGGGAAGAGCCUCCUCCUUCUCUUGCGGUCGCACUAGUGUGGAAUUCUCGGGUGUCAAGG
# B5: ENSMUSG00000058297.293|Spock2 (ssRNA)
# RNA: GGGAGUUCUACAGUCCGACGAUCGCUUCGAUAUCCGCAUGCUAAAAGAGAGAGAGAAUGAGAGAGAAUGAGAGAGAGAAUACCCGAGGGCCACCCUGAUGCCCAGGAAGAGUGAGGGCAGCCCCCUGUGUGGUGGAAGAGGCUGGGCAGCUAGCUACUGGGGACCUUGUGCUGAGGCUUCCAGGACAAAGCCCCAGUCUGGCUCUCCCCCAGCCUCUCAGGGGCACUGGCUGGUCACAUCCACUGAGUAUUGAUCGGUUGGACUUUAGGGAAGAGCCUCCUCCUUCCCAUUCCUUUCUGCCACCUCUUGCGGUCGCACUAGUGUGGAAUUCUCGGGUGUCAAGG
# B6: ENSMUSG00000043670.284|Diras1 (ssRNA)
# RNA: GGGAGUUCUACAGUCCGACGAUCGCUUCGAUAUCCGCAUGCUAGAGGGAGAGUGGGAGGUAGAAUGAGAGAGAGUGUGUAUUGGAAGGGAGAGAGAGAGUGUGAGAGAGUGUGAGAGAGAGACAGAGACAGAGAUAAAGGAGAUAAAGAGAGACAAAGACAUGGUCACAAAGAGACAGAGAAGCAGAAAGAAGGCUGAAGCCAGAUGACCAAGUAGGCCGGACCCCACUGUGUUCCCUUCUGUGUGCCAGGCACAGGGAGAGCCACAGCCUGAAGCCUGAGUCUGAGCAUAGCUGAGCCCUGACUCUUGCGGUCGCACUAGUGUGGAAUUCUCGGGUGUCAAGG
# B7: ENSMUSG00000058297.292|Spock2 (ssRNA)
# RNA: GGGAGUUCUACAGUCCGACGAUCGCUUCGAUAUCCGCAUGCUAAGAGAGAAAGAGAGAGAGAAUGAGAGAGAAUGAGAGAGAGAAUACCCGAGGGCCACCCUGAUGCCCAGGAAGAGUGAGGGCAGCCCCCUGUGUGGUGGAAGAGGCUGGGCAGCUAGCUACUGGGGACCUUGUGCUGAGGCUUCCAGGACAAAGCCCCAGUCUGGCUCUCCCCCAGCCUCUCAGGGGCACUGGCUGGUCACAUCCACUGAGUAUUGAUCGGUUGGACUUUAGGGAAGAGCCUCCUCCUUCCCAUUCCUUUCCUCUUGCGGUCGCACUAGUGUGGAAUUCUCGGGUGUCAAGG
# B8: ENSMUSG00000043670.283|Diras1 (ssRNA)
# RNA: GGGAGUUCUACAGUCCGACGAUCGCUUCGAUAUCCGCAUGCUAGAGAGGGAGGGAGAGUGGGAGGUAGAAUGAGAGAGAGUGUGUAUUGGAAGGGAGAGAGAGAGUGUGAGAGAGUGUGAGAGAGAGACAGAGACAGAGAUAAAGGAGAUAAAGAGAGACAAAGACAUGGUCACAAAGAGACAGAGAAGCAGAAAGAAGGCUGAAGCCAGAUGACCAAGUAGGCCGGACCCCACUGUGUUCCCUUCUGUGUGCCAGGCACAGGGAGAGCCACAGCCUGAAGCCUGAGUCUGAGCAUAGCUGAGCUCUUGCGGUCGCACUAGUGUGGAAUUCUCGGGUGUCAAGG
# B9: ENSMUSG00000058297.289|Spock2 (ssRNA)
# RNA: GGGAGUUCUACAGUCCGACGAUCGCUUCGAUAUCCGCAUGCUAAGAGAGAGAGAGAGAGAGAGAGAGAAAGAGAGAGAGAAUGAGAGAGAAUGAGAGAGAGAAUACCCGAGGGCCACCCUGAUGCCCAGGAAGAGUGAGGGCAGCCCCCUGUGUGGUGGAAGAGGCUGGGCAGCUAGCUACUGGGGACCUUGUGCUGAGGCUUCCAGGACAAAGCCCCAGUCUGGCUCUCCCCCAGCCUCUCAGGGGCACUGGCUGGUCACAUCCACUGAGUAUUGAUCGGUUGGACUUUAGGGAAGAGCCUCCUCUUGCGGUCGCACUAGUGUGGAAUUCUCGGGUGUCAAGG
# Molecular target: TDP-43 (Homo sapiens, UniProt Q13148 1-414)
# Assay: RNA Bind-n-Seq with designed 260-mer pool; 25 mM Tris-HCl, 150 mM KCl, 3 mM MgCl2, BSA (printed 500 mg/mL), 20 units/mL SUPERase IN; pH not stated; 500 nM RNA pool, 1 h, 4 C; TDP-43 5, 50, 500 nM; high values mean tight binding
# Conditions: protein: recombinant; tags: SBP (GST cleaved off with PreScission; pGEX-GST-SBP)
# In short: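 Binding (R) is the ratio of each oligo's mapped-read-normalized abundance in the bound fraction to its abundance in the input. To obtain it, SBP-tagged recombinant TDP-43 (5, 50 or 500 nM) on streptavidin beads was incubated with 500 nM of an in vitro-transcribed 260-nt 3′ UTR oligo pool for 1 h at 4 °C in 25 mM Tris-HCl, 150 mM KCl, 3 mM MgCl2, BSA and SUPERase IN. The RNA retained after washing was released with biotin, then reverse transcribed, amplified by PCR and sequenced.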
# Chain of TDP-43 (Q13148 whole entry): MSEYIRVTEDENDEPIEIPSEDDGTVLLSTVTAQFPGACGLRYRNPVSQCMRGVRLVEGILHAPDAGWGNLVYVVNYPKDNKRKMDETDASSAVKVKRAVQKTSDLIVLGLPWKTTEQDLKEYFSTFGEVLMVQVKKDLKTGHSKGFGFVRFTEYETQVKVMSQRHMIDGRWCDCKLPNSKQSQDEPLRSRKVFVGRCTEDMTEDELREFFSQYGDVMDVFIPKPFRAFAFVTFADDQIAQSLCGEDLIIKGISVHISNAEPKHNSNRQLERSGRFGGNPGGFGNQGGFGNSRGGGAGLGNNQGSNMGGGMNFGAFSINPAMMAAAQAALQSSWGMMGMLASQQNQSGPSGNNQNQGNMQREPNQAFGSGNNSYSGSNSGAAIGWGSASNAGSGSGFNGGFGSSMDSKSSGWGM
row,Binder,binding signal
1,B1,0.317 R (bound/input frequency ratio)
2,B2,7.5 R (bound/input frequency ratio)
3,B3,6.66 R (bound/input frequency ratio)
4,B4,8.79 R (bound/input frequency ratio)
5,B5,2.36 R (bound/input frequency ratio)
6,B6,5.75 R (bound/input frequency ratio)
7,B7,6.42 R (bound/input frequency ratio)
8,B8,4.07 R (bound/input frequency ratio)
9,B9,7.91 R (bound/input frequency ratio)
